# Structures can show the parent of a compound that is named as a salt.
# What was measured:
# [1] = system: S. cerevisiae SK1 pCDA2-eGFP (USY613), sporulating; assay: CDA2-GFP sporulation assay sensitivity score (z-score vs DMSO controls); higher = stronger inhibition of sporulation, active = hit call of the paper;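 further: active if sensitivity score above 5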
# [2] = system: S. cerevisiae NKY1551 his4x/his4B, sporulating; assay: HIS4 meiotic recombination assay sensitivity score (z-score vs DMSO controls); higher = stronger inhibition of sporulation/recombination, active = hit call of the paper;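 further: active if sensitivity score above 5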
# [3] = system: S. cerevisiae AD1-9 (efflux-pump deficient), vegetative growth in YPD; assay: growth sensitivity score (doubling time z-score vs DMSO controls); higher = slower growth, strongly negative scores also mark growth inhibition (complete suppression), active = hit call of the paper
# Method in brief: (§1)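 Optical density of Saccharomyces cerevisiae cultures in microtiter plates was followed every 15 min for 24 hours after seeding at an OD600 of 0.065. Eight solvent-only wells were run per experiment. Growth sensitivity scores were found by subtracting the solvent-only mean from the compound mean and dividing by the solvent-only standard deviation.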
# [4] = system: S. cerevisiae BY4741 (wild-type), vegetative growth in YPD; assay: as above
# Method in brief: as §1
Structure (SMILES),CDA2-GFP sporulation assay sensitivity score [1],HIS4 meiotic recombination assay sensitivity score [2],growth sensitivity score [3],growth sensitivity score [4]
"NNCCc1ccccc1 [Phenelzine sulfate salt] (stock concentration (mM, diluted 1:100): 10)",1.83 (inactive),-3.78 (inactive),-0.66 (inactive),0.3 (inactive)
"O=C1CN2Cc3c(ccc(Cl)c3Cl)N=C2N1 [Anagrelide hydrochloride] (stock concentration (mM, diluted 1:100): 8.8)",3.77 (inactive),-0.8 (inactive),-1.22 (inactive),-2.21
"COc1ccccc1OCCNCC(O)COc1cccc2[nH]c3ccccc3c12 (stereo not drawn) [Carvedilol] (stock concentration (mM, diluted 1:100): 10)",-0.9 (inactive),0.66 (inactive),50.7 (active),0.43 (inactive)
"Cc1ncc([N+](=O)[O-])n1CC(C)O (stereo not drawn) [Secnidazole] (stock concentration (mM, diluted 1:100): 10)",0.94 (inactive),0.68 (inactive),-0.44 (inactive),-0.7 (inactive)
"CC(C)OC(=O)CCC/C=C\C[C@@H]1[C@@H](CC[C@@H](O)CCc2ccccc2)[C@H](O)C[C@@H]1O [Latanoprost] (stock concentration (mM, diluted 1:100): 10.3)",8.85 (active),0.65 (inactive),125 (active),0.43 (inactive)
"CNC(=N)NCCC[C@H](N)C(=O)O [omega-N-Methylarginine] (stock concentration (mM, diluted 1:100): 9.3)",1.34 (inactive),-0.29 (inactive),-3.59,-0.56 (inactive)
"CN1CCC(=C2c3ccccc3CCc3sccc32)CC1 [Pizotyline] (stock concentration (mM, diluted 1:100): 10)",-0.44 (inactive),9.23 (active),161 (active),5.7 (active)
"CC(C)NCC(O)COc1ccc(CCOCC2CC2)cc1 (stereo not drawn) [Betaxolol hydrochloride] (stock concentration (mM, diluted 1:100): 10)",7.8 (active),-0.58 (inactive),-0.35 (inactive),0.42 (inactive)
"COc1cc([C@@H]2c3cc4c(cc3[C@@H](O[C@@H]3O[C@@H]5CO[C@@H](C)O[C@H]5[C@H](O)[C@H]3O)[C@H]3COC(=O)[C@H]23)OCO4)cc(OC)c1O [Etoposide] (stock concentration (mM, diluted 1:100): 10)",3.42 (inactive),0.11 (inactive),59.2 (active),0.01 (inactive)
"CN1CCN2c3ncccc3Cc3ccccc3C2C1 (stereo not drawn) [Mirtazapine] (stock concentration (mM, diluted 1:100): 10)",12.7 (inactive),3.31 (inactive),2.89 (active),-0.03 (inactive)
"COc1cc(C[C@@H](CO)[C@H](CO)Cc2ccc(O)c(OC)c2)ccc1O [Secoisolariciresinol] (stock concentration (mM, diluted 1:100): 10)",-0.44 (inactive),–,0.75 (inactive),-0.92 (inactive)
"Cc1c2oc3c(C)ccc(C(=O)N[C@@H]4C(=O)N[C@H](C(C)C)C(=O)N5CCC[C@H]5C(=O)N(C)CC(=O)N(C)[C@@H](C(C)C)C(=O)O[C@@H]4C)c3nc-2c(C(=O)N[C@@H]2C(=O)N[C@H](C(C)C)C(=O)N3CCC[C@H]3C(=O)N(C)CC(=O)N(C)[C@@H](C(C)C)C(=O)O[C@@H]2C)c(N)c1=O [Dactinomycin] (stock concentration (mM, diluted 1:100): 10)",–,0.61 (inactive),-0.59 (inactive),1.17 (inactive)
"COc1ccc(CN2CCN(C(c3ccc(F)cc3)c3ccc(F)cc3)CC2)c(OC)c1OC [Lomerizine dihydrochloride] (stock concentration (mM, diluted 1:100): 8.7)",13.1 (active),-0.52 (inactive),–,2.29 (active)
"CC(=O)[C@H]1CC[C@H]2[C@@H]3CCC4=CC(=O)CC[C@]4(C)[C@H]3CC[C@]12C [Progesterone] (stock concentration (mM, diluted 1:100): 10)",16.2 (active),–,112 (active),4.04 (active)
"CCCCC1=NC2(CCCC2)C(=O)N1Cc1ccc(-c2ccccc2-c2nnn[nH]2)cc1 [Irbesartan] (stock concentration (mM, diluted 1:100): 10.1)",-0.17 (inactive),–,-0.82 (inactive),-0.72 (inactive)
"COc1ccccc1OCC(O)CN1CCN(CC(=O)Nc2c(C)cccc2C)CC1 (stereo not drawn) [Ranolazine dihydrochloride] (stock concentration (mM, diluted 1:100): 8.6)",-1.05 (inactive),–,-1.41 (inactive),-0.31 (inactive)
"CC(C)(O)c1ccccc1CC[C@@H](SCC1(CC(=O)O)CC1)c1cccc(/C=C/c2ccc3ccc(Cl)cc3n2)c1 [Montelukast] (stock concentration (mM, diluted 1:100): 9.6)",–,0.61 (inactive),0.91 (inactive),-1.05 (inactive)

Structure (SMILES),CDA2-GFP sporulation assay sensitivity score [1],HIS4 meiotic recombination assay sensitivity score [2],growth sensitivity score [3],growth sensitivity score [4]
"CCN(CC)C(=S)SSC(=S)N(CC)CC [Tetraethylthiuram disulfide] (stock concentration (mM, diluted 1:100): 10)",-1.5 (inactive),–,–,–
"O=C1[C@H](CC[C@H](O)c2ccc(F)cc2)[C@@H](c2ccc(O)cc2)N1c1ccc(F)cc1 [Ezetimibe] (stock concentration (mM, diluted 1:100): 10)",-0.54 (inactive),-0.94 (inactive),–,-0.7 (inactive)
"CCC(=O)NS(=O)(=O)c1ccc(-c2c(-c3ccccc3)noc2C)cc1 [Parecoxib] (stock concentration (mM, diluted 1:100): 9.8)",5.02 (inactive),–,0.73 (inactive),-0.35 (inactive)
"CCc1oc2ccccc2c1C(=O)c1cc(Br)c(O)c(Br)c1 [Benzbromarone] (stock concentration (mM, diluted 1:100): 10)",13.7 (active),-1.58 (inactive),–,72.3 (active)
"CC(C)c1ccc2c(c1)c(SC(C)(C)C)c(CC(C)(C)C(=O)O)n2Cc1ccc(Cl)cc1 [Tocris-1311] (stock concentration (mM, diluted 1:100): 10)",11.2 (active),–,6.29 (active),-0.4 (inactive)
"CC[C@@]1(O)C(=O)OCc2c1cc1n(c2=O)Cc2cc3c(CN(C)C)c(O)ccc3nc2-1 [Topotecan hydrochloride] (stock concentration (mM, diluted 1:100): 9.2)",–,0.22 (inactive),4.71 (active),-1.34 (inactive)
"CN1CCC(=C2c3ccccc3CC(=O)c3sccc32)CC1 [Ketotifen fumarate] (stock concentration (mM, diluted 1:100): 8.9)",4.44 (inactive),–,-0.77 (inactive),0.49 (inactive)
"CCOc1cc(CC(=O)N[C@@H](CC(C)C)c2ccccc2N2CCCCC2)ccc1C(=O)O [Repaglinide] (stock concentration (mM, diluted 1:100): 10)",2 (inactive),0.84 (inactive),–,2.53 (active)
"CCCCc1oc2ccccc2c1C(=O)c1cc(I)c(OCCN(CC)CC)c(I)c1 [Amiodarone hydrochloride] (stock concentration (mM, diluted 1:100): 9.5)",7.12 (inactive),-0.63 (inactive),–,126 (active)
"CC(=O)O[C@]1(C(C)=O)CC[C@H]2[C@@H]3C=C(C)C4=CC(=O)CC[C@]4(C)[C@H]3CC[C@@]21C [Megestrol acetate] (stock concentration (mM, diluted 1:100): 10)",0.75 (inactive),–,38.5 (active),1.27 (inactive)
"Cc1cccc(CCN2CCC(C(=O)c3ccc(NS(C)(=O)=O)cc3)CC2)n1 (stock concentration (mM, diluted 1:100): 9.9)",-0.99 (inactive),-3.32 (inactive),–,-0.44 (inactive)
"COc1cc(/C=C/c2ccc(O)cc2)cc(OC)c1 [Pterostilbene] (stock concentration (mM, diluted 1:100): 10)",-2.39 (inactive),–,–,–
"COC1=C(OC)C(=O)C(CCCCCCCCCCO)=C(C)C1=O [Idebenone] (stock concentration (mM, diluted 1:100): 10.2)",0.12 (inactive),-0.57 (inactive),–,15.6 (active)
"C#C[C@]1(O)CC[C@H]2[C@@H]3CCc4cc(O)ccc4[C@H]3CC[C@@]21C [Ethynylestradiol] (stock concentration (mM, diluted 1:100): 10)",6.44 (inactive),–,229 (active),2.85 (active)
"COc1ccccc1N1CCN(CC(O)COc2cccc3ccccc23)CC1 (stereo not drawn) [Naftopidil] (stock concentration (mM, diluted 1:100): 10)",9.59 (active),5.23 (active),–,7.62 (active)
"C[C@]12C[C@H](O)[C@H]3[C@@H](CCC4=CC(=O)CC[C@@]43C)[C@@H]1CC[C@@H]2C(=O)CO [Corticosterone] (stock concentration (mM, diluted 1:100): 10)",3.57 (inactive),–,2.14 (active),-0.97 (inactive)
"CCOC(=O)N1CCC(=C2c3ccc(Cl)cc3CCc3cccnc32)CC1 [Loratadine] (stock concentration (mM, diluted 1:100): 10)",3.83 (inactive),-1.19 (inactive),–,335 (active)

# — the supplement of paper PMC3414501
